Biological target: CDC23
Test: pooled miR-30 sensor sort-seq; sequence = guide strand
Details: shRNA
Also: reference of the scale not given here.

| Sequence | sensor-assay potency score (higher = more potent) |
| --- | --- |
| TATAATCCTATCTCCTTGCTTG | 0.291 |
| TTGAGTGGAGAAACTCTGCGTG | 0.52 |
| TAAATGCACAACACTTTTGTGC | -0.535 |
| TAAGAATCAAACATCATTCTGG | 0.585 |
| TCTATCAACTGCAACTCTGTGT | 0.16 |
| TATATTTGATGTAACACTGGGC | 0.351 |
| TTTATTAAAACAGACCAGCTTG | -0.155 |
| TTTGTGCACAAGTTGAAGCTTC | -0.382 |
| TATAGCTAACAATATAGCCATC | -1.75 |
